Compound activity: PubChem, National Center for Advancing Translational Sciences (NCATS)
An excerpt weighted towards active compounds, which were near 11% of everything screened.
HPGD block: blocks human HPGD enzyme activity; purified HPGD, NADH fluorescence kinetic, PGE2 substrate; Potency, µM, hits mostly inhibitors; 150,000 compounds, 4.3% hits; active means well fitted inhibition curve with a large enough effect, not every such curve was filed as active; inconclusive means small, poorly fitted or top-dose-only effect, or another doubt; inactive means no such curve, though single readings can be large or run the other way
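20 nM HPGD preincubated 15 min at room temperature with compound in 50 mM Tris-HCl pH 8, 0.01% Tween 20. Started with 1 mM NAD+ and 30 uM prostaglandin E2; NADH fluorescence (360/450 nm) read 5 times over 30-s intervals, last minus first.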
ALDH1A1 block: ALDH1A1 (human) enzyme inhibition; P00352; Purified ALDH1A1, NADH fluorescence, propionaldehyde substrate; Potency, µM (top dose mostly 75.3 µM), usual class: inhibitors; 220,000 compounds, 7.3% hits; AID 1030; active means well fitted inhibition curve with a large enough effect, not every such curve was filed as active; inconclusive means small, poorly fitted or top-dose-only effect, or another doubt; inactive means no such curve, though single readings can be large or run the other way
IMPase cell inh: cell-permeable inhibitors of inositol monophosphatase (IMPase); AID 901; inhibition (IP1 accumulation), % at 46.1 µM; P97697; CHO-M1 cells, IP1 accumulation, HTRF TR-FRET ratio; 120,000 tested, under 10 active; active means well fitted curve in the direction sought with a large enough effect in the signal ratio, not every such curve was filed as active; inconclusive means small, poorly fitted or top-dose-only effect, or a change in a side signal; inactive means no such curve, though single readings can be large or run the other way; the % refers to the signal ratio;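 further: cells stimulated with carbachol in lithium chloride buffer; higher means more IMPase inhibition seen as more IP1 and lower FRET ratio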
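The IP-One HTRF competitive assay in carbachol-stimulated CHO-M1 cells quantifies cellular IP1. Compounds spanned up to 46 uM final, and activity is expressed as AC50 from concentration-response fits of the ratio and donor data.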
IMPase Li cell: membrane-permeable IMPase blocker, potentiated with lithium; AID 1457; Potency, µM (series often up to 59.4 µM), usual class: inhibitors; 210,000 compounds, 0.35% hits; CHO-M1 cells, IP1 TR-FRET (IP-One), carbachol + lithium;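 further: IP1 builds up when IMPase is blocked and the TR-FRET signal falls; nearly all actives have a fitted effect of over 50% in size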
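Steps: plate 2000 CHO-M1 cells per well and culture 16–30 h; add compound and lithium; incubate 30 min, 37C; add d2-IP1 tracer and Eu cryptate anti-IP1 antibody in lysis buffer; read after 10 min at room temperature.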
PNC inhibitor: blocks assembly of the perinucleolar compartment; PC3M PTB-GFP, PNC prevalence imaging, 16 h; active compounds read low; activity change (PNC), negative = inhibition, % at 10 µM; 140,000 compounds, 3.1% hits;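 active means readout at or below -70, meaning at least 70% loss of cells showing the perinucleolar compartment, a nuclear body marking cancer cells; inconclusive means readout between -30 and a set limit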
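Read-out is percentage of cells bearing a perinucleolar compartment, from automated 20x imaging of fixed, Hoechst-stained PC3M PTB-GFP cells. Cells were seeded 4 h, then exposed 16 h to compound (23 nl of library stock) in duplicate plates.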
12-hLO inh: 12-hLO (ALOX12) enzyme inhibition; 150,000 compounds, 0.12% hits; Potency, µM (doses to about 57.1 µM), actives largely listed as inhibitors; purified 12-hLO, xylenol orange hydroperoxide absorbance; further: nearly all actives have a fitted effect of over 55% in size
Target sequence (P18054 whole entry, looked up): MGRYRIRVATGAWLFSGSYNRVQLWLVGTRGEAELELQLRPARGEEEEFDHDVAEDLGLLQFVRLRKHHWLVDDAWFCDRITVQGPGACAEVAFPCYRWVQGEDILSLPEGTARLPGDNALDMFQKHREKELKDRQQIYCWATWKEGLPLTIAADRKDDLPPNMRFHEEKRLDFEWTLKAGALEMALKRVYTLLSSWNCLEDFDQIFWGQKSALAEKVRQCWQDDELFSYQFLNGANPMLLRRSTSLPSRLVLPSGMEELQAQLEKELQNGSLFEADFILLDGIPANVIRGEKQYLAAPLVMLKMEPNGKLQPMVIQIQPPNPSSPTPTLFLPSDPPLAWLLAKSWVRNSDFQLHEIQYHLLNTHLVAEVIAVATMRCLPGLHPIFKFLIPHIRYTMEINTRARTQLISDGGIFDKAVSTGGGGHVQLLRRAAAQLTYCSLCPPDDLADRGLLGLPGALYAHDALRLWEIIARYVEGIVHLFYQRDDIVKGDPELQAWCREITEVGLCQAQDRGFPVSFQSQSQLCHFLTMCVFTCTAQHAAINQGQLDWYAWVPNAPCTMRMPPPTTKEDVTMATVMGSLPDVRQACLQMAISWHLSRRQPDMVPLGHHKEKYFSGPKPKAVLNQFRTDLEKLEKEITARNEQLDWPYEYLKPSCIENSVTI
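Hydroperoxide formation by human 12-lipoxygenase from 40 uM arachidonic acid was followed colorimetrically via ferric-xylenol orange complex, using the 573/405 nm absorbance ratio. Enzyme concentration was 150 nM, with 30 min reaction at room temperature.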
Each line names hits and unclear results; the compound was inactive in the other large screens; ! = not confirmed by another sample. Unless noted, the call rests on the fitted dose curve; in most records, active means well fitted curve in the direction sought with a large enough effect; inconclusive means small, poorly fitted or top-dose-only effect, or another doubt; inactive means no such curve, though single readings can be large; an effect the other way counts as inactive or inconclusive.

CC(=NC1CCCCC1)c1ccccc1O	ALDH1A1 block inconclusive (no result: IMPase cell inh, PNC inhibitor)
COC(=O)c1cc(=O)n(Cc2cccs2)c(=NCc2cccs2)s1	ALDH1A1 block 0.32µM
COc1cc(C2Nn3c(nnc3-c3ccccc3OC)S2)ccc1O (configuration not stated)	HPGD block inconclusive, ALDH1A1 block 24µM
O=C(O)CCc1ccc(-c2ccc(Br)cc2)o1	HPGD block inconclusive, ALDH1A1 block inconclusive, IMPase cell inh inconclusive, IMPase Li cell 8.9µM, PNC inhibitor inconclusive
CC(C)N(Cc1ccccc1)C(=O)COC(=O)/C=C/c1cnc2ccccc2n1	ALDH1A1 block 16µM (no result: HPGD block, IMPase cell inh, PNC inhibitor, 12-hLO inh)
O=C(CCNS(=O)(=O)c1cccc2nsnc12)NC1CCN(Cc2ccccc2)CC1	PNC inhibitor -112
Fc1ccccc1NC(=S)NCc1ccc2c(c1)OCO2	none (no result: IMPase cell inh)
COc1ccc(NC(=O)CC2C(=O)N(C)C(=S)N2CCc2ccccc2)cc1 (configuration not stated)	ALDH1A1 block 0.89µM, PNC inhibitor inconclusive (no result: IMPase cell inh)
Cc1ccc2c(c1)C(O)(CC(=O)/C=C/C=C/c1ccccc1)C(=O)N2 (configuration not stated)	PNC inhibitor -92 (no result: IMPase cell inh)
O=C(CCCn1c(=O)[nH]c2cc(Cl)ccc2c1=O)NCCCN1CCCC1	none
CC(C)Cc1nc(NCCN2CCOCC2)c(C#N)c2c1COC(C)(C)C2	PNC inhibitor inconclusive
COCCn1c(=O)c(-c2ccccc2)nc2cnc(Oc3cccc(Cl)c3)nc21	ALDH1A1 block inconclusive (no result: HPGD block, IMPase cell inh, PNC inhibitor, 12-hLO inh)
C[N+](C)(N)Cc1nc(-c2ccc(Cl)cc2)no1	none (no result: IMPase cell inh, PNC inhibitor)
Cc1ccc(C(=O)CSc2nsc(C)c2C#N)cc1	HPGD block 22.4µM, ALDH1A1 block inconclusive
Cc1ccccc1OCC(=O)Nc1sc(C(=O)Nc2cccc(C)c2C)c(C)c1C#N	HPGD block inconclusive, IMPase cell inh inconclusive, IMPase Li cell 1µM
CC(=O)Nc1c(C(=O)N2CCCCCC2)cnn1-c1ccccc1Cl	HPGD block 14.1µM
O=C(CCc1ccc(O)cc1)c1c(O)cc(O)cc1O[C@H]1OC(CO)C(O)C(O)C1O (some centres not stated)	HPGD block 25µM (no result: IMPase cell inh, PNC inhibitor)
COc1cc(C=O)ccc1OCCSc1ccc(Cl)cc1	HPGD block 11µM, ALDH1A1 block inconclusive
Cc1ccc(S(=O)(=O)NC(C(=O)Oc2ccc3c(C)c(Cl)c(=O)oc3c2)c2ccccc2)cc1 (configuration not stated)	HPGD block inconclusive, ALDH1A1 block inconclusive, PNC inhibitor -111
CC(C)C(C(=O)NCC1CCCO1)N(Cc1ccco1)C(=O)CNS(=O)(=O)c1ccc(F)cc1 (configuration not stated)	none
O=C(CSc1nnc2ccccn12)Nc1ccc2c(c1)OCCO2	none (no result: HPGD block, IMPase cell inh, PNC inhibitor, 12-hLO inh)
CN(C)c1ccc(C(C(=O)NC(C)(C)C)N(C(=O)c2csnn2)C2CC2)cc1 (configuration not stated)	HPGD block inconclusive, ALDH1A1 block 5.62µM, PNC inhibitor -95.8
C=CCc1cccc(/C=N/NC(=O)CNc2ccccc2OC)c1O	none (no result: HPGD block, IMPase cell inh, PNC inhibitor, 12-hLO inh)
COc1ccccc1CN1CC[C@@]2(CCCN(C(=O)c3cc(C(F)(F)F)cc(C(F)(F)F)c3)C2)C1	ALDH1A1 block inconclusive (no result: IMPase cell inh, PNC inhibitor)
O=S(=O)(N/N=C1/CCCc2ccccc21)c1ccc(Br)cc1	ALDH1A1 block 14µM
COC(=O)CN1C(=O)C(O)(CC(=O)c2ccc(Br)cc2)c2ccccc21 (configuration not stated)	ALDH1A1 block 0.35µM
CCN(C(=O)CSc1nnc(C)n1-c1ccccc1)C1CCS(=O)(=O)C1 (configuration not stated)	none (no result: HPGD block, IMPase cell inh, PNC inhibitor, 12-hLO inh)
Cc1cccc(Nc2nnc(-c3ccc(C)c(S(=O)(=O)NCC4CCCO4)c3)c3ccccc23)c1 (configuration not stated)	none (no result: HPGD block, ALDH1A1 block, IMPase Li cell, PNC inhibitor, 12-hLO inh)
CCC(=O)Nc1ccc(Oc2ccc3c(c2)C(=O)NC3=O)cc1	HPGD block 16µM
Cc1cc(C)cc(N2C(=O)CC(Sc3nnnn3-c3ccccc3)C2=O)c1 (configuration not stated)	HPGD block inconclusive, ALDH1A1 block 14µM
COc1cccc(/C=N/Nc2nn3cnnc3c3ccccc23)c1	HPGD block inconclusive, ALDH1A1 block inconclusive, PNC inhibitor -80
O=C(c1ccc(=O)n(Cc2ccccc2)n1)N1CCN(C/C=C/c2ccccc2)CC1	ALDH1A1 block inconclusive, PNC inhibitor -106.7
CCOc1ccc(Nc2nnc(-n3nc(C)cc3C)c3ccccc23)cc1	none (no result: HPGD block, ALDH1A1 block, IMPase Li cell, PNC inhibitor, 12-hLO inh)
